From the supplement of paper PMC10849652
About 7,900 targets were measured; listed, in parts, are those with a hit and a random draw of the rest. About 0.6% of all pairs of compound and target were hits.

Compound: c1cn2cc(-c3ccc4cn[nH]c4c3)nc(Nc3ccc(N4CCOCC4)cc3)c2n1 [entospletinib]
Experiment: log2 fold change, soluble protein after heating vs DMSO (PISA); higher = thermal stabilisation; K562 cells, 10 uM, 30 min; active = over 0.2 and 3.5 SD of the protein, either way, in both replicates (recomputed)
Summary of the method: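 K562 cells at 2×10^6 cells/mL were exposed to 10 μM compound for 30 min, then aliquots were heated for 3 min across 48°C-58°C, pooled, and extracted in PBS containing 0.5% NP-40 at 4°C. The supernatant after 21,000xg for 90 min was taken as soluble protein and measured by TMTpro 16plex LC-MS/MS with channel sums equalised. Thermal stability is reported relative to control samples, with values from duplicates. Fold changes are given on a log2 scale.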

Sequence of UniProt P01116 (P01116 whole entry, looked up): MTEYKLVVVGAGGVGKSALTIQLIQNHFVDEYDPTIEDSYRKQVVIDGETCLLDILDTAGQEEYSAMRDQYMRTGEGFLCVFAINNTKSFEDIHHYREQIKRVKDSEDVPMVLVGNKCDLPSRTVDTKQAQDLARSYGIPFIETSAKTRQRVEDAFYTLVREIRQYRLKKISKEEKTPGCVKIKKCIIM
Sequence of UniProt Q9UHB6 (Q9UHB6 whole entry, looked up): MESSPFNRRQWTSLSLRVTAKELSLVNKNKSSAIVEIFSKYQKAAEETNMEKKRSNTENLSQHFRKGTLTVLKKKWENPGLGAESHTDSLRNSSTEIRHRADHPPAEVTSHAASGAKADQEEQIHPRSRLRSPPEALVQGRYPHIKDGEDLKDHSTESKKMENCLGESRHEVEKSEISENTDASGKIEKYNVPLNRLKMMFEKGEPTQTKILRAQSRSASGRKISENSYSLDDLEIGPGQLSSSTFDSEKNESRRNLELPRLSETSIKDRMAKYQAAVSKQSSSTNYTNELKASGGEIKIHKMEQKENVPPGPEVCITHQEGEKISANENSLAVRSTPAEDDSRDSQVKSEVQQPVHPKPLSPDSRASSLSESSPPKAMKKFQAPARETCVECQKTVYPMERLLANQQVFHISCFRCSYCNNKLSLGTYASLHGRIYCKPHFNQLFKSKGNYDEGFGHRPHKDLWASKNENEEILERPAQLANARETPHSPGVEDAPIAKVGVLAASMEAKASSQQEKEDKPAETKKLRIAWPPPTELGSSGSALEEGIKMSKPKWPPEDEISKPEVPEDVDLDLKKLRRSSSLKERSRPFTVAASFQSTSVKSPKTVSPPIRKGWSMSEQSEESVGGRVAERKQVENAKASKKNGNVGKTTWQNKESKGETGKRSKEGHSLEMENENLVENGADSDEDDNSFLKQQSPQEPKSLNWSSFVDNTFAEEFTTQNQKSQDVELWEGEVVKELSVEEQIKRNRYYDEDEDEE
Sequence of UniProt O95232 (O95232 whole entry, looked up): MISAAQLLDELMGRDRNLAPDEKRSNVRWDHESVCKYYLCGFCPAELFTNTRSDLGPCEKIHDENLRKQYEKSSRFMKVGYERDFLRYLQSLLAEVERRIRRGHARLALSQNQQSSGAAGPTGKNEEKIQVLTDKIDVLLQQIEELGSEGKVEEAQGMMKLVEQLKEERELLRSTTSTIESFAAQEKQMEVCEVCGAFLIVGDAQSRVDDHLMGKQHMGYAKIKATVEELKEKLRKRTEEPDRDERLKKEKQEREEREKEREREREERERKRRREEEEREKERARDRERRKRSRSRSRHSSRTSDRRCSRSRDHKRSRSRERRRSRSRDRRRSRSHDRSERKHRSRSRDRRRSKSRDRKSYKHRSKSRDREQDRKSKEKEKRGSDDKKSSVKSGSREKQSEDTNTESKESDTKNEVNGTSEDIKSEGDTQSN
Sequence of UniProt P13473 (P13473 whole entry, looked up): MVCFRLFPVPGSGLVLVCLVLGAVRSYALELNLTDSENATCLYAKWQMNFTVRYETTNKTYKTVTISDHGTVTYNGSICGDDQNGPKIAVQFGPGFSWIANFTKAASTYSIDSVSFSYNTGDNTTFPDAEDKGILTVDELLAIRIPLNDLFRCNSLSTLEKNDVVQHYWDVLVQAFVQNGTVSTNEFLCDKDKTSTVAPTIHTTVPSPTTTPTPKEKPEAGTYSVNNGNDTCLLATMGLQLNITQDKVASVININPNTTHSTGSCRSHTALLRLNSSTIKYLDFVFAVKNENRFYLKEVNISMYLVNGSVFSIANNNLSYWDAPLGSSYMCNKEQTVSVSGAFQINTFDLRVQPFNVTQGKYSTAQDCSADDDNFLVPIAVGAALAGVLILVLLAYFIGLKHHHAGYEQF
Sequence of UniProt Q08431 (Q08431 whole entry, looked up): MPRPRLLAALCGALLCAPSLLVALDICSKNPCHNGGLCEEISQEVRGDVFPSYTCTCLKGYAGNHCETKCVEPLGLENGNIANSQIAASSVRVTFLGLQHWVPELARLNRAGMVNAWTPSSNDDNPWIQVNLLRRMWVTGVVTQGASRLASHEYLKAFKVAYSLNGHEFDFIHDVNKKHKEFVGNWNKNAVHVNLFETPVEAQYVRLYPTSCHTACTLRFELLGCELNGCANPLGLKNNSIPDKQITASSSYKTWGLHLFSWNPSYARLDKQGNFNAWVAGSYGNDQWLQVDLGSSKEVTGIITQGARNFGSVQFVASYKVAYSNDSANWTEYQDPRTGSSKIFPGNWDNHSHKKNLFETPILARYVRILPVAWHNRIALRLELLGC
Sequence of UniProt Q8N108 (Q8N108 whole entry, looked up): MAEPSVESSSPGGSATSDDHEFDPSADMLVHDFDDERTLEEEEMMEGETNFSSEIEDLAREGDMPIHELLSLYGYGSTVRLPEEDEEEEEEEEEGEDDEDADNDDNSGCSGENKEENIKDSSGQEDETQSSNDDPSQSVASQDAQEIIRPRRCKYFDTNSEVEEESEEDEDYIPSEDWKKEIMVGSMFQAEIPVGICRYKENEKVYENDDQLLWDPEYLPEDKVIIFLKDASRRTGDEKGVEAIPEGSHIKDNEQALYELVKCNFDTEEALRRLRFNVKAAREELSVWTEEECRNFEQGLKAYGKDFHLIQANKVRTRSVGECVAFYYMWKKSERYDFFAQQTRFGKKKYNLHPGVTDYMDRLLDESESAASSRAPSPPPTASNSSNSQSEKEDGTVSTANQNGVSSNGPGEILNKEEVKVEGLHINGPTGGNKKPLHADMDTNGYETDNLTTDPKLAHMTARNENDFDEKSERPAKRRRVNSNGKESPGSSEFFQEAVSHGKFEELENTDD
Sequence of UniProt P51884 (P51884 whole entry, looked up): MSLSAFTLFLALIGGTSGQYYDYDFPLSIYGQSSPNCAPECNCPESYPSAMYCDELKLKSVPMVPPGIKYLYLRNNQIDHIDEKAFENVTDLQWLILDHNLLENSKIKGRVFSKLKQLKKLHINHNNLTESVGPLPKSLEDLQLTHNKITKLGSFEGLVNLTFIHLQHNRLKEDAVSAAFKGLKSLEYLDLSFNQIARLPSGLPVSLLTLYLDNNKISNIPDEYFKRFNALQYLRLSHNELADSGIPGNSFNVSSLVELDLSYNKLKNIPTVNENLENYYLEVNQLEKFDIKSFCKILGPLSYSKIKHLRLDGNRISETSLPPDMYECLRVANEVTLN
Sequence of UniProt P43361 (P43361 whole entry, looked up): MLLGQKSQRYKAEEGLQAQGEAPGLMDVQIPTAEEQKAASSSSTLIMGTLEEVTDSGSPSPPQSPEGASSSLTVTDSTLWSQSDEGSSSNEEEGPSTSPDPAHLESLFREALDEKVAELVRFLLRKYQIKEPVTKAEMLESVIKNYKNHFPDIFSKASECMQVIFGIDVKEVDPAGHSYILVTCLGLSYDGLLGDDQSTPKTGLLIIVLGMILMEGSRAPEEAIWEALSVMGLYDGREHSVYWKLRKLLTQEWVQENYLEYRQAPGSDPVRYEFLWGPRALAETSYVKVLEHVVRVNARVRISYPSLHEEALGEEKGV
Sequence of UniProt Q86X29 (Q86X29 whole entry, looked up): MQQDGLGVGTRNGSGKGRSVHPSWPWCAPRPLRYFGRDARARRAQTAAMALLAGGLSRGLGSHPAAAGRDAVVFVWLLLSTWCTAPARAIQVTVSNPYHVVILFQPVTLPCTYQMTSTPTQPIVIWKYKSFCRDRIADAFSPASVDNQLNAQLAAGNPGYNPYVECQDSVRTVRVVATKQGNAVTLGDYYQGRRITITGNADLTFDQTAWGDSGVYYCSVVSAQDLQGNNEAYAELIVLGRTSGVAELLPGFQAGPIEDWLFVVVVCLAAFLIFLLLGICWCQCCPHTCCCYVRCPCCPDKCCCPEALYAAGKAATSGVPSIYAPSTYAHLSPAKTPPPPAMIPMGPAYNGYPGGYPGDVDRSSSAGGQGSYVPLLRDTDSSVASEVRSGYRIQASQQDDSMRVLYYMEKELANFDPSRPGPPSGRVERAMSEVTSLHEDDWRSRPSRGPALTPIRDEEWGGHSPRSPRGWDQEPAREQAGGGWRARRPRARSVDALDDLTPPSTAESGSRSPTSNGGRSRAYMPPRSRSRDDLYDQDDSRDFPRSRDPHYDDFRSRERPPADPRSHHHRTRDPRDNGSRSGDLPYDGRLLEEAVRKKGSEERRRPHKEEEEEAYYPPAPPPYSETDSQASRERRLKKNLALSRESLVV
Sequence of UniProt P22692 (P22692 whole entry, looked up): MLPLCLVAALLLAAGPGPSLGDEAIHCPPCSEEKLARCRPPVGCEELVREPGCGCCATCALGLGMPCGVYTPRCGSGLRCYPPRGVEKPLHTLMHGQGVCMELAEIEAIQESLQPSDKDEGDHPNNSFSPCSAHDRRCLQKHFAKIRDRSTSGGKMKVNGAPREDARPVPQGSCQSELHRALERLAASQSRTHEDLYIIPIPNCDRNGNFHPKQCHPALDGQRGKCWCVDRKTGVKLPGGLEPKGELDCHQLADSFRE
Sequence of UniProt O00214 (O00214 whole entry, looked up): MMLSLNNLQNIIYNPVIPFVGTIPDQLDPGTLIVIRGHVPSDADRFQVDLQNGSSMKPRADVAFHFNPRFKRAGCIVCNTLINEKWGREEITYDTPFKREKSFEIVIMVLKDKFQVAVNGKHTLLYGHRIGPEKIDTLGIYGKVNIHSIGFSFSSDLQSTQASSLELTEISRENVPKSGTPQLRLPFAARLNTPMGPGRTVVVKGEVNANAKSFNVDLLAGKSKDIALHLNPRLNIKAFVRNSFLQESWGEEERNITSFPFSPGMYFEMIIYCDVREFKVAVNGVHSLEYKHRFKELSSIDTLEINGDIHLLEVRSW
Sequence of UniProt Q13257 (Q13257 whole entry, looked up): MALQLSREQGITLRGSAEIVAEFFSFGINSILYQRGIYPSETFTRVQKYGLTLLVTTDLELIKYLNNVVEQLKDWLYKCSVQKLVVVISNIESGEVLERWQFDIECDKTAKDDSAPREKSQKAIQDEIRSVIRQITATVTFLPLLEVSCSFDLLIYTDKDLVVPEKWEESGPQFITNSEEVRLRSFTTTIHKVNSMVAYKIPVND

Target	log2 fold change
LMNA (UniProt P02545)	-0.025 (inactive)
MAGEA8 (UniProt P43361)	0.125 (inactive)
MFGE8 (UniProt Q08431)	0.065 (inactive)
KPNB1 (UniProt Q14974)	0.078 (inactive)
LGALS8 isoform 2 (UniProt O00214)	0.101 (inactive)
MAP4K2 (UniProt Q12851)	0.128 (inactive)
IL27RA (UniProt Q6UWB1)	0.112 (inactive)
MIER1 isoform 12 (UniProt Q8N108)	-0.002 (inactive)
LUC7L3 (UniProt O95232)	-0.005 (inactive)
KDM1A isoform 2 (UniProt O60341)	-0.066 (inactive)
LUM (UniProt P51884)	0.331 (inactive)
LIMA1 isoform 4 (UniProt Q9UHB6)	-0.119 (inactive)
LSR (UniProt Q86X29)	-0.006 (inactive)
LTV1 (UniProt Q96GA3)	0.09 (inactive)
IRF3 (UniProt Q14653)	-0.022 (inactive)
LAMP2 (UniProt P13473)	0.023 (inactive)
IGFBP4 (UniProt P22692)	0.147 (inactive)
MAD2L1 (UniProt Q13257)	0.064 (inactive)
ITPRIP (UniProt Q8IWB1)	-0.005 (inactive)
ILVBL (UniProt A1L0T0)	-0.028 (inactive)
MAP4 (UniProt E7EVA0)	-0.007 (inactive)
INPP1 (UniProt P49441)	0.017 (inactive)
KRAS isoform 2 (UniProt P01116)	-0.053 (inactive)
